# Shown are actives, neighbours in structure and some others; about 11% of the full set was active somewhere.
# NPR1 antag = human Npr1 receptor antagonism | P16066 | HEK293 hNpr1 GloSensor cGMP, ANP-stimulated luminescence | Potency, µM (highest dose often 46.3 µM), for the others: at the top dose activity change, negative = inhibition, usual class: inhibitors | 1.6% of 76,000 active | AID 1347048; calls by dose curve; also: nearly all actives have a fitted effect of over 60% in size
# Target sequence (P16066 whole entry, looked up): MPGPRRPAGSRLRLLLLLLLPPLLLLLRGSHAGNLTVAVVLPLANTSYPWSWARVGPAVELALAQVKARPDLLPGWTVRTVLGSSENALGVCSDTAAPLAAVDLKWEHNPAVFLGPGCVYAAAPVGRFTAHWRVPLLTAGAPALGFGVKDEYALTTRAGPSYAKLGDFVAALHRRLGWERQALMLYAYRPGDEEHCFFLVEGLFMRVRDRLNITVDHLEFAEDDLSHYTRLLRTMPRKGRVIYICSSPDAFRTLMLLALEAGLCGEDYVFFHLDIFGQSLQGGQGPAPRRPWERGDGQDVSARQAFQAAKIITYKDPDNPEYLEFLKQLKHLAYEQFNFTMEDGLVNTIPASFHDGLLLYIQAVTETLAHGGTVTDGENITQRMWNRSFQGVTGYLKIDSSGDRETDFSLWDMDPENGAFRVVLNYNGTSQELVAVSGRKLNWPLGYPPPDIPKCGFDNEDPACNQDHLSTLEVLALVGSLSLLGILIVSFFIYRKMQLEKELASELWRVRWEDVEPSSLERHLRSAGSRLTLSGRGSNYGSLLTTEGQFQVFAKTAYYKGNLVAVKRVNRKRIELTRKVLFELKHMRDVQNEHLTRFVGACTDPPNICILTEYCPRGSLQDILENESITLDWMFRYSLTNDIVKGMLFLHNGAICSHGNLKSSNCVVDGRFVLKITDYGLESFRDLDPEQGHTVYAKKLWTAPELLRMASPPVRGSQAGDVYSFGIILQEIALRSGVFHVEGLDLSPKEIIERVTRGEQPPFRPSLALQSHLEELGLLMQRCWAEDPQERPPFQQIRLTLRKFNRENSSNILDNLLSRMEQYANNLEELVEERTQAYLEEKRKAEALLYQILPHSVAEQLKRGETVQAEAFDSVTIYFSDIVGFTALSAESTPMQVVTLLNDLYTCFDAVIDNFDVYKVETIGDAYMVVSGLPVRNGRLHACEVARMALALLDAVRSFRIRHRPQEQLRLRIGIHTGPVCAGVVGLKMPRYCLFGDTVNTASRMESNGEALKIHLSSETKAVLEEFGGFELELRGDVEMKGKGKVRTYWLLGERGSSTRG
#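 Compound pre-incubated 30 min at room temperature on GloSensor-loaded HEK293 cells stably carrying hNpr1 and the pGS-40F cGMP biosensor. Stimulation uses hNppA at 0.1 nM final; luminescence is taken at baseline and 20 min post-agonist.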
# HEK cytotox = cytotoxic compounds in HEK 293 cells; Potency, µM (highest dose often 115 µM), for inactives: top-dose activity change, negative = cytotoxicity, most hits filed as inhibitors; 6.6% of 94,000 active; AID 1345083; HEK 293 viability, ATP luminescence (CellTiter-Glo), 48-72 h; also: nearly all actives have a fitted effect of over 60% in size
#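 Luminescence from cellular ATP, measured with CellTiter-Glo, indicates HEK 293 viability. Cells plated at 250 cells/well are treated with compound for 48 or 72 hr at 37 degree Celsius before reagent addition.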
# FLuc inh = Photinus pyralis luciferase inhibition; Potency, µM (top dose mostly 115 µM), actives largely listed as inhibitors; purified P. pyralis luciferase, luminescence, biochemical; AID 1347043; 2.5% of 76,000 active; also: nearly all actives have a fitted effect of over 65% in size
#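 Purified 10nM P. pyralis luciferase with 10uM D-luciferin and 10uM ATP in 50mM Tris acetate pH 7.5, 10mM Mg acetate, 0.01% Tween-20, 0.05% BSA. qHTS titration; luminescence read by CCD imager.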
# 3T3 cytotox = cytotoxic compounds in NIH 3T3 cells. NIH 3T3 viability, CellTiter-Glo ATP luminescence, 48-72 h. Potency, µM (highest dose often 96.7 µM), for inactives: at the top dose activity change, negative = cytotoxicity, most hits filed as inhibitors. 4.3% of 94,000 active. AID 1345082; also: nearly all actives have a fitted effect of over 55% in size
#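 Cytotoxicity was measured by CellTiter-Glo ATP luminescence after 48 or 72 h compound exposure at 37 °C. Mouse NIH 3T3 fibroblasts were seeded at 400 cells/well and dosed by 23 nL pin transfer.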
# The depositor's hits bear a star; i = inactive; ? = inconclusive; . = no result shown; ! = a repeat was not active; [ ] = dose if it differs, or a comment. Unless noted, calls follow the shape of the dose curve; as a rule, active = well fitted curve in the direction sought with a large enough effect; inconclusive = small, poorly fitted or top-dose-only effect, or another doubt; inactive = no such curve, though single readings can be large; an effect the other way counts as inactive or inconclusive. % is scaled to controls: 0 for no effect and ±100 for the full control effect; potency is read from the fitted curve at half-maximal effect.
SMILES,NPR1 antag,HEK cytotox,FLuc inh,3T3 cytotox
Cc1ccc(C(=O)NCCn2cccc2-c2nc(-c3ccc4c(c3)OCO4)no2)cc1C,-22.8%,?,11.2µM*,?
Fc1cccc(-c2cnc(Nc3cnccn3)c3c2CCO3)c1,-0.1%[70.6 µM],100µM*,?,?
CCn1cc(S(=O)(=O)N2CCC[C@H]2c2nc(-c3ccc(F)cc3)n[nH]2)cn1,.,-28.8%,.,-29.8%
CC1=C[C@@H](CN)[C@H](C(C)C)C[C@H]1Cc1nc2ccc(F)cc2[nH]1,-7.2%[70.6 µM],79.4µM*,i,100µM*
Cc1ccc(-c2noc([C@@H]3Cc4nc[nH]c4CN3Cc3ccc(F)cc3)n2)cc1,?,89.1µM*,50.1µM*,35.5µM*
COc1ccccc1-c1ccc(CN2CCC(NC(=O)c3ccc(C(F)(F)F)cc3)C2)cc1 (stereo not drawn),.,25.1µM*,.,?
O=C(O)c1ccc(CN[C@@H]2CO[C@H](CNC(=O)c3ccccc3)[C@H]2O)cc1,3.2%[70.6 µM],-0.5%[172 µM],i,-6.6%[174 µM]
O=C1CCN(S(=O)(=O)c2ccccc2)CCCN(C(=O)C2COc3ccccc3O2)CCN1 (stereo not drawn),1.2%,-27.6%,i,-3.5%
CC(C)NC(=O)c1nc(-c2cccc(C(F)(F)F)c2)c2ccccn12,13.0%,79.4µM*,i,89.1µM*
COc1ccccc1CN1CCNc2cnc(-c3ccccc3)cc2C1,-15.1%[70.6 µM],79.4µM*,i,?
O=C(CCc1c[nH]c2ccccc12)N1CCCC2(CCOC2)C1 (stereo not drawn),1.8%,-22.0%,?,-11.5%
O=C(Cc1ccc(F)cc1)N1CCC2(C1)C(=O)N(CCc1ccccc1)c1ccccc12 (stereo not drawn),15.6%,44.7µM*,i,?
CN(CC1CCOCC1)C(=O)Nc1cccc(Cl)c1,-1.1%,-6.0%,i,-0.2%
COc1ccc(CN2C=C(C(=O)OCc3noc(-c4cccc(F)c4)n3)C(C)=NS2(=O)=O)cc1,0.0%,-26.0%,i,-42.7%
COCc1ccc2c(c1)c(OC(C)(C)C(=O)NC1CCOCC1)nn2CCC(C)C,3.5%[70.6 µM],?,i,?
Cc1ccc(-n2nc(C)c([C@@H]3C=C[C@@H](NCc4ccc(F)cc4)C3)c2C)cc1Cl,-30.5%[70.6 µM],31.6µM*,44.7µM*,?
CC(Oc1ccccc1)C(=O)N1CC(Oc2cccc(-c3nc(-c4ccccc4)no3)c2)C1 (stereo not drawn),-27.4%,31.6µM*,?,28.2µM*
O=C1c2cnc(-c3ccncc3)nc2OCCN1c1ccccc1,-5.3%[70.6 µM],?,?,-22.8%[138 µM]
O=C(Nc1cccc(Br)c1)N1CCC2(CC1)SCC(=O)N2Cc1ccccc1,-9.0%,50.1µM*,i,15.8µM*
Cc1nccc(N2CCC(COc3ccc4c(cnn4CC[S+](C)(=O)[O-])c3)CC2)n1,?,?,i,?
Cc1noc(-c2cccc(OC3CN(C(=O)Cc4ccsc4)C3)c2)n1,-0.9%,?,i,?
COc1ccc(Cl)cc1S(=O)(=O)N1CCc2nn(CC3CC3)c(=O)n2CC1,0.4%,4.9%,i,-5.1%
CCC(=O)N1CCc2ccc(OCc3nc(C(=O)NCCOC)co3)cc2C1c1ccc(C)cc1 (stereo not drawn),0.3%,28.2µM*,i,-27.7%
Cc1nn(-c2ccccc2)c2c1C(C(C)C)N(C1CN(C(=O)C3CC3)C1)C2=O (stereo not drawn),.,-9.3%,.,-23.9%
Cc1noc(C)c1-c1cc2cc(CO)oc2c(NCc2ccc3c(c2)OCO3)n1,-5.4%[70.6 µM],?,i,?
SMILES,NPR1 antag,HEK cytotox,FLuc inh,3T3 cytotox
O=c1cc(N2CCOCC2)oc2c(Nc3ccccc3)nccc12,2.2%[70.6 µM],-13.8%[172 µM],i,39.8µM*
Cc1ccc(C(=O)N2CCC3(CC2)CCN(CCc2ccccc2)c2ccccc2O3)cc1,9.9%,?,i,39.8µM*
O=C1CCN(C[C@@H](O)COCc2ccccc2)c2ccc(F)cc2CN1Cc1ccccc1,.,44.7µM*,.,?
Cc1ccc(Nc2ccnc(N3CCC(NC(=O)NC4CCCC4)CC3)n2)cc1,.,-27.2%,.,-10.1%
COc1ccc(CN2C[C@H]3CN(Cc4c[nH]c5ccccc45)CCN3C2=O)cc1,-4.9%[70.6 µM],100µM*,i,?
Cc1ccc(C(=O)N2CCC3(CC2)[C@H](O)C[C@@H]3OCCO)s1,3.6%,0.8%,i,2.2%

# Screens as filed in PubChem BioAssay.
